Measured values from PubChem BioAssay AID977607 (Broad Institute, 2014).
Screen size: about 1,500 compounds; about 460 (31%) were called active. Inconclusive results (about 1%) are left out.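 Rule for the calls: active = curve reaches 40% activation over neutral controls at an AC40 no higher than the top valid tested concentration; inconclusive = no clear call, values can overlap the other calls; inactive = signal moving opposite to the expected increase, and the rest.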 The list is a sample of the results. Entries with a potency or affinity are not part of this list.

Test: GLuc-reported insulin release enhancers, glucose-stimulated beta cells – cell-based, INS-1E, Gaussia luciferase, luminescence, cherry-pick, set 2, dose response (AID 977607);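 note: 0% = median of the plate neutral control wells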
Details: INS-1E GLuc insulin secretion reporter, 2-3 h, hits give high values; at 35 µM, 100% = signal doubled over neutral wells unless noted

Max activation, inactive:
COc1ccccc1C(OC(=O)c1cccs1)C(=O)NCC1CCCO1 (stereo not drawn) -15.4% [at 0.015 µM, 100% = signal doubled over neutral wells], Cc1cccc(C2N=C(N)Nc3nc4ccccc4n32)c1 (stereo not drawn) -24% [at 0.005 µM, 100% = signal doubled over neutral wells], O=C(Cc1c[nH]c2ccccc12)N[C@@H](Cc1c[nH]c2ccccc12)C(=O)O 39.3% [at 0.135 µM, 100% = signal doubled over neutral wells], C=CCn1c(O)c(N=NC(=O)CNC(=O)c2ccco2)c2ccccc21 10.5%, O=C1NC(c2ccccc2)c2c(-c3ccccc3)n[nH]c21 (stereo not drawn) -9.3% [at 0.005 µM, 100% = signal doubled over neutral wells], O=c1[nH]nc(-c2cccs2)c2ccccc12 31.3%, CCCc1cc(=O)n2[nH]c(C)c(-c3ccc(Cl)cc3)c2n1 24.5% [at 0.0016 µM, 100% = signal doubled over neutral wells], O=C(Nc1ccccc1)Nc1nnc(-c2cccs2)s1 -23.9% [at 11 µM, 100% = signal doubled over neutral wells], CCc1nnc(NC(=O)C(c2ccccc2)c2ccccc2)s1 -21.5%, O=S(=O)(Nc1ncnc2sc3c(c12)CCC3)c1cc(F)ccc1F 30.2% [at 0.135 µM, 100% = signal doubled over neutral wells], NC(=O)c1ccc2nc(-c3ccccc3)c(-c3ccccc3)nc2c1 28.4%, CCOC(=O)Cn1c(=O)n(Cc2ccccc2)c(=O)c2cccnc21 -12.9% [at 0.0016 µM, 100% = signal doubled over neutral wells], O=C(O)CCCNC(=O)c1nn(Cc2ccccc2)c(=O)c2ccccc12 -18.7% [at 0.0016 µM, 100% = signal doubled over neutral wells], c1ccc(Oc2ccccc2-c2cc(NCCc3cccnc3)n3nccc3n2)cc1 -10.9% [at 0.046 µM, 100% = signal doubled over neutral wells], O=C(Nc1nnc(-c2ccc(Cl)cc2)o1)NC1CCCCC1 -20.9%, O=C(CCCC(=O)c1ccccc1)NCc1ccccc1 35.8% [at 3.8 µM, 100% = signal doubled over neutral wells], NCCCNC(=S)NCCCN(Cc1ccc(Cl)cc1)c1ccc(Br)cn1 -16.7% [at 0.005 µM, 100% = signal doubled over neutral wells], Cc1cccc(-c2cc3nc4c(c(N5CCCC(O)C5)n3n2)CCC4)c1 (stereo not drawn) 36.7% [at 11 µM, 100% = signal doubled over neutral wells], COc1ccc(C2=NOC(C(=O)NCc3ccccn3)C2)cc1OC (stereo not drawn) 31.6%, Fc1ccc(-c2csc3nnc(SCc4cccnc4)n23)cc1 18.4%, Cn1c(=O)c2[nH]c(SCc3ccccn3)nc2n(C)c1=S -21.4% [at 11 µM, 100% = signal doubled over neutral wells], O=S1(=O)c2ccccc2OC(COCc2ccccc2)CN1C1CC1 (stereo not drawn) -28.4%, CCN(CC)C(=O)c1ccccc1NS(=O)(=O)c1ccc(C)cc1 -13.4% [at 0.0016 µM, 100% = signal doubled over neutral wells], Cn1c(N)c(C(c2ccccc2)c2c(N)n(C)c(=O)n(C)c2=O)c(=O)n(C)c1=O 17.9% [at 0.005 µM, 100% = signal doubled over neutral wells], CC(C)c1ccc(NC2CCCN(C(=O)c3cccnc3)C2)cc1 (stereo not drawn) -13.8% [at 0.42 µM, 100% = signal doubled over neutral wells], CCOC(=O)c1nc(-c2ccccc2)oc1N(C)C -16.2% [at 1.2 µM, 100% = signal doubled over neutral wells], CCCc1nc(N)sc1C(=O)OCC -11.4% [at 1.2 µM, 100% = signal doubled over neutral wells], Nc1nc(SCc2nc3scc(-c4ccccc4)c3c(=O)[nH]2)n[nH]1 50.6%, O=c1cc(-c2cccc(Br)c2)nc(-c2ccccc2F)o1 -17.1% [at 11 µM, 100% = signal doubled over neutral wells], Cc1nc(N)c(C#N)c(-c2cccnc2)c1-c1ccccc1 45.7% [at 11 µM, 100% = signal doubled over neutral wells], Cc1cc(C)n2ncc(-c3cccc(Br)c3)c2n1 -17% [at 0.0016 µM, 100% = signal doubled over neutral wells], Cc1ccc(C(=O)n2nc(-c3cccnc3)nc2N)cc1 23.7%, N#Cc1c(-c2ccco2)cc(C2CC2)nc1N 25.6%, CC1CCc2nc(N)c(C#N)c(-c3ccncc3)c2C1 (stereo not drawn) 21.5%, Cc1cccc(C)c1OCCCn1ccnc1 41% [at 0.046 µM, 100% = signal doubled over neutral wells], O=C(CC1SC2=NCCN2C1=O)Nc1ccc(Br)cc1 (stereo not drawn) -22.5% [at 0.42 µM, 100% = signal doubled over neutral wells], Cc1ccc(NC(=O)CN(C(=O)N2CCN(C)CC2)S(=O)(=O)c2ccc(C)cc2)cc1 -21.9% [at 1.2 µM, 100% = signal doubled over neutral wells], Cc1cc(S(=O)(=O)Nc2nc(CN3CCOCC3)nc3sc4c(c23)CCC4)ccc1F -12.9% [at 0.135 µM, 100% = signal doubled over neutral wells]
